test system: PPARg:RXRa DBDmut IVT, anti-RXR (DBD mutation: RXRa K156A/R161A, NR concentration 270 nM, RXRa partner concentration 90 nM); test: PBM binding z-score (relative to random genomic background probes); higher = stronger binding; sequences stand for … in GC…GCGATTGACAGCGTAGAATGAAGG
Summary of the method: (§1)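 Binding buffer was PBS pH 7.4 with 2% milk, 0.02% Triton X-100, 1 mM DTT, 0.2 mg/mL BSA and 0.4 mg/ml salmon testes DNA. In it, ligand-free nuclear receptor dimers were incubated 1 h on custom Agilent 4×180K protein-binding microarrays carrying double-stranded probes. Antibodies against each partner (one per run) detected binding, and z-scores were calculated against random background probes after regression normalization of scanned fluorescence.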

Compared with CAAACTAGGTAACCGGAAGGTCAAAGTCCGCATG, TCTCGGAGGACACGAGAGGTCAGAGCTCGACATC is lower in PBM binding z-score: 6.68 for the first, 1.28 for the second.

First: AGAATGAGATTATACGTAGATCAGGGAAGAAAGT
Second: CCTAGCAGGCCAATCTGAGTCACTCAAGGCTTGA
The PBM binding z-score of the first is lower: -0.76 for the first, 1.42 for the second.

Going from GTACCAAAGTGAATAGGTCGTTGATGAGTAGGCG to GGTACAGGGTCAAGGCCAGAGTACGCGTATTGAT, the PBM binding z-score rises from -0.402 to 1.42.

Compared with ACTTTCGGGTCAACGAGGTTATAGCACGCGTATA, AATACTGGGTCACTAGGCCAGAGTAGGTACGAAT is higher in PBM binding z-score: 3.31 for the first, 6.63 for the second.

Compared with AGAACGAGGGCACGCTGAGTGGATAGCAGAGTAG, GGAACGAGGGCAAGTTGATAGGAGAGTTTGATGG is lower in PBM binding z-score: 4.13 for the first, 3.49 for the second.

First: CCTATTAGTTGACCGTAAGGGCAACCGAAGCTCG
Second: CCTAGCAGGCCAGGGTCACTAAAGCATTTCGCTT
The PBM binding z-score of the first is higher: 0.0924 for the first, 0.051 for the second.

Compared with TCCTATAGGTAATACAGGTGAAAGTCGGCATCTA, TCTTGTAGATCAGCAGGTTAAAAAAGCTGGCCAA is lower in PBM binding z-score: 2.84 for the first, 1.58 for the second.

First: CCTAGCAGGCCAGGGTAACTCAAGCATTTCGCTT
Second: GGAACGAGGGCAAAGTTTATAGCATCTGTCGACG
The PBM binding z-score of the first is lower: 0.216 for the first, 4.26 for the second.

Going from CCTTACGGGTCACGGACAGGTTATAGCATTTGGA to TCATTTAGGTAAAAGGTGAAAGTCGGTGTGGTAA, the PBM binding z-score rises from 3.87 to 4.84.

Going from CGTCAAAGTTCAACTAACGTAACGTAAAGCACGC to TCTTGTAGTTCAGCAGGTTAAGAAAGCTGGCCAA, the PBM binding z-score rises from 0.504 to 1.37.

Compared with CCAACTAGGTCAAGGTCAAAGTCGGTTTGTGCCA, ACTCGGAGGACAAAGGTCAGAGCTACGCCAGTGA is lower in PBM binding z-score: 8.26 for the first, 0.692 for the second.

Compared with TCATATAGTTAAAGGTGAAAGTCGAACGATATGA, GGAACGAAGGCAAAGTTGATAGCATCTGTCGACG is lower in PBM binding z-score: 1.5 for the first, -0.211 for the second.

Going from ATCTCGAGGTAAAAGTTCAGTGAATCCCGAGGAT to GCTAGTTGGTCCGTAAAAGGTCACACACCGGTCG, the PBM binding z-score rises from -0.0537 to 0.234.

First: CCTACTGGGACAAAGGTCATTGATTCCAATGCTC
Second: CGAACTAGGTCAGAACAGGACAGTGAAGGATGAT
The PBM binding z-score of the first is lower: 5.4 for the first, 7.21 for the second.

First: TCTAGTTGCTCAAAGGTCACACACTCGAAATGCG
Second: GCTGCTAGGTCAACTGATGGTCAGGTAAAGCTCG
The PBM binding z-score of the first is lower: 2.7 for the first, 4.69 for the second.

Going from GGAACGAGGGCAACGTTGATAGCATCTGTCGACG to CCTACTGGGCCAAGAAGGTCATTGATGCCGATAA, the PBM binding z-score falls from 4.02 to 3.62.

Compared with CCGACTGGGGCAGAAAGGTTACCAGACCATCCGG, AGTCAAGGTTCACTAGGTAACGTAAGATTCAGCT is higher in PBM binding z-score: 1.28 for the first, 2.7 for the second.

Compared with CGTCCAAGGTCAATGGTAGGTCAGTGAAAGCATT, CTACCAAGGTGCACAAGGTCGTTGATTACTATTC is lower in PBM binding z-score: 3.32 for the first, 0.47 for the second.

Compared with TCGAGTAGGTTACCAATGGGGCACTCAGCTTTCT, AGTCAAAGTTCATCTAGGTAAGGTAAGATATGCT is lower in PBM binding z-score: 3.78 for the first, 0.598 for the second.

Going from TAGCCTAGGTCATTGGGTCAGTATAGTACGCATC to CGACCTAGGTCAGAACAGGACAGTGAAGGATGAT, the PBM binding z-score falls from 4.09 to 2.58.

test system: PPARg:RXRa IVT, anti-PPARg (NR concentration 270 nM, RXRa partner concentration 90 nM); test: as above
Summary of the method: as §1

Compared with CAAACTAGGTAACCGGAAGGTCAAAGTCCGCATG, TCTCGGAGGACACGAGAGGTCAGAGCTCGACATC is lower in PBM binding z-score: 6.36 for the first, 1.31 for the second.

Compared with AGAATGAGATTATACGTAGATCAGGGAAGAAAGT, CCTAGCAGGCCAATCTGAGTCACTCAAGGCTTGA is higher in PBM binding z-score: -0.334 for the first, 0.0725 for the second.

Going from GTACCAAAGTGAATAGGTCGTTGATGAGTAGGCG to GGTACAGGGTCAAGGCCAGAGTACGCGTATTGAT, the PBM binding z-score rises from -0.0847 to 3.96.

Compared with ACTTTCGGGTCAACGAGGTTATAGCACGCGTATA, AATACTGGGTCACTAGGCCAGAGTAGGTACGAAT is higher in PBM binding z-score: 4.16 for the first, 7.76 for the second.

First: AGAACGAGGGCACGCTGAGTGGATAGCAGAGTAG
Second: GGAACGAGGGCAAGTTGATAGGAGAGTTTGATGG
The PBM binding z-score of the first is higher: 3.9 for the first, 2.69 for the second.

Compared with CCTATTAGTTGACCGTAAGGGCAACCGAAGCTCG, CCTAGCAGGCCAGGGTCACTAAAGCATTTCGCTT is lower in PBM binding z-score: 0.672 for the first, 0.519 for the second.

First: TCCTATAGGTAATACAGGTGAAAGTCGGCATCTA
Second: TCTTGTAGATCAGCAGGTTAAAAAAGCTGGCCAA
The PBM binding z-score of the first is higher: 2.12 for the first, 0.467 for the second.

Compared with CCTAGCAGGCCAGGGTAACTCAAGCATTTCGCTT, GGAACGAGGGCAAAGTTTATAGCATCTGTCGACG is higher in PBM binding z-score: -0.0636 for the first, 4.43 for the second.

Going from CCTTACGGGTCACGGACAGGTTATAGCATTTGGA to TCATTTAGGTAAAAGGTGAAAGTCGGTGTGGTAA, the PBM binding z-score rises from 4.87 to 4.91.

Compared with CGTCAAAGTTCAACTAACGTAACGTAAAGCACGC, TCTTGTAGTTCAGCAGGTTAAGAAAGCTGGCCAA is lower in PBM binding z-score: 1.8 for the first, 0.541 for the second.

Going from CCAACTAGGTCAAGGTCAAAGTCGGTTTGTGCCA to ACTCGGAGGACAAAGGTCAGAGCTACGCCAGTGA, the PBM binding z-score falls from 8.03 to 3.72.

Going from TCATATAGTTAAAGGTGAAAGTCGAACGATATGA to GGAACGAAGGCAAAGTTGATAGCATCTGTCGACG, the PBM binding z-score falls from 1.85 to 0.452.

Compared with ATCTCGAGGTAAAAGTTCAGTGAATCCCGAGGAT, GCTAGTTGGTCCGTAAAAGGTCACACACCGGTCG is lower in PBM binding z-score: 2.11 for the first, 1.86 for the second.

Compared with CCTACTGGGACAAAGGTCATTGATTCCAATGCTC, CGAACTAGGTCAGAACAGGACAGTGAAGGATGAT is lower in PBM binding z-score: 7.14 for the first, 6.92 for the second.

First: TCTAGTTGCTCAAAGGTCACACACTCGAAATGCG
Second: GCTGCTAGGTCAACTGATGGTCAGGTAAAGCTCG
The PBM binding z-score of the first is lower: 3.98 for the first, 4.23 for the second.

Going from GGAACGAGGGCAACGTTGATAGCATCTGTCGACG to CCTACTGGGCCAAGAAGGTCATTGATGCCGATAA, the PBM binding z-score rises from 3.49 to 3.76.

Going from CCGACTGGGGCAGAAAGGTTACCAGACCATCCGG to AGTCAAGGTTCACTAGGTAACGTAAGATTCAGCT, the PBM binding z-score rises from 2.02 to 4.17.

Going from CGTCCAAGGTCAATGGTAGGTCAGTGAAAGCATT to CTACCAAGGTGCACAAGGTCGTTGATTACTATTC, the PBM binding z-score falls from 3.95 to 0.223.

Compared with TCGAGTAGGTTACCAATGGGGCACTCAGCTTTCT, AGTCAAAGTTCATCTAGGTAAGGTAAGATATGCT is higher in PBM binding z-score: 3.08 for the first, 3.32 for the second.

Compared with TAGCCTAGGTCATTGGGTCAGTATAGTACGCATC, CGACCTAGGTCAGAACAGGACAGTGAAGGATGAT is lower in PBM binding z-score: 4.95 for the first, 2.09 for the second.
